High-throughput results from PubChem.
Rows were chosen to be rich in hits. Some 9.3% of all compounds tested hit in one or more screens of this group.
ELG1 genotoxic: genotoxicity induction in ELG1-luciferase HEK293T cells; HEK293T ELG1-luciferase reporter, luminescence, 16 h; Potency, µM (titrated, usually from 46 µM), most hits filed as activators; 1.3% of 330,000 active; AID 504466; further: nearly all actives have a fitted effect of over 60% in size
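Cells (2,000/well) expressing the ELG1-luciferase fusion are dosed by pin tool and kept 16 hr at 37 °C, 5% CO2. Signal comes from ONE-Glo luciferase reagent after 30 min at room temperature.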
SMN2 splice enh: increases expression of the SMN2 splice variant; HEK293 SMN2-luciferase splicing reporter, luminescence, 30-36 h; Potency, µM (doses to about 46.1 µM), actives largely listed as activators; 2.8% of 210,000 active; further: nearly all actives have a fitted effect of over 55% in size
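HEK293 cells carry an SMN2 minigene-luciferase reporter in which exon 7 inclusion puts luciferase in frame. Cells were seeded at 2000 cells/well, attached for 10-12 hours, then exposed to compounds for 30-36 hours at 37C before ONE-Glo luminescence.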
Rab9 promoter act: activates the Rab9 promoter | Huh7 Rab9 promoter-luciferase reporter, luminescence, 24 h | Potency, µM (top dose mostly 9.22 µM), usual class: activators | 2.8% of 320,000 active; further: nearly all actives have a fitted effect of over 60% in size
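Luminescence from Amplite-detected luciferase (10 minutes, ambient) reports Rab9 promoter activation. Before that, stable Rab9-luciferase Huh7 cells (1500/well, reduced-serum OP-MEM I plus 10% FBS) were exposed to compound for 24 hours at 37C.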
ELG1 DNA repair: blocks ELG1-dependent DNA repair in HEK293T cells | Potency, µM (top dose mostly 46.1 µM), actives largely listed as inhibitors | HEK293T ELG1-luciferase reporter, luminescence, 16 h; DNA damage induced by 5-fluorouridine | 2.3% of 330,000 active; further: nearly all actives have a fitted effect of over 55% in size
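Reporter activity after DNA damage by 5-fluorouridine is monitored. Compound-treated cells incubate 16 hr at 37 °C, then ONE-Glo is added for 30 min before luminescence reading.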
NPC1 prom act: activates the NPC1 promoter; Huh7 NPC1 promoter luciferase reporter, 24 h; AID 485313; 2.4% of 320,000 active; Potency, µM (highest dose often 9.22 µM), usual class: activators; further: nearly all actives have a fitted effect of over 60% in size
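Luciferase expression driven by the NPC1 promoter was measured in stably transfected Huh7 cells after a 24 h compound incubation, using a luciferase reagent and a luminescence read.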
FLuc counter: firefly luciferase modulation, counter-screen for miR-21 project. P08659. purified FLuc, Km substrates, luminescence inhibition. Potency, µM (highest dose often 57.5 µM), actives largely listed as inhibitors. 6.9% of 360,000 active. AID 588342; further: nearly all actives have a fitted effect of over 55% in size
Target sequence (P08659 whole entry, looked up): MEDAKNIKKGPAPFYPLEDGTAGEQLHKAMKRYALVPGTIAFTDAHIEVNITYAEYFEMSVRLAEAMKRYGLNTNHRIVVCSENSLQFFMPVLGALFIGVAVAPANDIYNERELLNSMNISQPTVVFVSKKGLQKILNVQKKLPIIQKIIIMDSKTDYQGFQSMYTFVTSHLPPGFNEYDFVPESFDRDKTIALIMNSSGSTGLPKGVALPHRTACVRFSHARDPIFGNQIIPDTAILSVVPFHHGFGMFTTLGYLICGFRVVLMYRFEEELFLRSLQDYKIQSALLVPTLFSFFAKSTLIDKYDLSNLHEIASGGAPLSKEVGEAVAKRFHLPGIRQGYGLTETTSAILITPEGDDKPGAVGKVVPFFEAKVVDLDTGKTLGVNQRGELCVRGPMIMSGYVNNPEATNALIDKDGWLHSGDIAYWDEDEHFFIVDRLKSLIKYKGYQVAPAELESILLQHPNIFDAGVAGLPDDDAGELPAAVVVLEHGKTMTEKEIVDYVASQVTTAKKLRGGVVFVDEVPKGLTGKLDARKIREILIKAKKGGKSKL
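Biochemical qHTS of compounds, final roughly 60 µM downward over six points, against 10 nM purified firefly luciferase using Km concentrations of substrates (10 uM D-luciferin, 10 uM ATP) in Tris acetate pH 7.5 buffer; luminescence output.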
Numbers stand for hits; i = inactive; ? = inconclusive; nt = no result shown; ! = repeats disagree; [ ] = another dose, or the depositor's remark. The call rests on the fitted dose curve; in most records, active means well fitted curve in the direction sought with a large enough effect; inconclusive means small, poorly fitted or top-dose-only effect, or another doubt; inactive means no such curve, though single readings can be large; an effect the other way counts as inactive or inconclusive.

SMILES	ELG1 genotoxic	SMN2 splice enh	Rab9 promoter act	ELG1 DNA repair	NPC1 prom act	FLuc counter
C[C@@H]1O[C@@H](O[C@H]2C[C@@H](O)[C@]3(CO)[C@@H]4C(CC[C@]3(O)C2)[C@@]2(O)CC[C@H](C3=CC(=O)OC3)[C@@]2(C)C[C@H]4O)[C@H](O)[C@H](O)[C@H]1O (stereo not given in full)	nt	i	nt	nt	nt	nt
Cc1cccc(N2CCc3c2nc2ccccc2c3N)c1	i	i	i	?	i	21.3µM
CC(Cc1ccccc1)NC(=O)NC(C)Cc1ccccc1 (stereo not given)	11.6µM	nt	2.82µM	?	?	13.5µM
O=c1[nH]c(=O)n(Cc2ccccc2)c(O)c1/C=C1\C=Nc2ccccc21	i	i	i	i	i	i
O=C(Nc1ccccc1)N(Cc1ccc2c(c1)OCO2)C1CCN(Cc2ccccc2)CC1	nt	nt	nt	nt	nt	i
CN1C(=O)C(=Cc2ccc(N3CCCCCC3)o2)C(=O)N(C)C1=S	?	i	?	?	?	10.7µM
CCN(CC)c1ccc(CNc2nc3ccccc3n2C)cc1	i	nt	i	i	i	?
CC(Cc1ccccc1)NC(=O)c1ccc(N)cc1 (stereo not given)	?	nt	3.55µM	?	3.16µM	21.3µM
COc1cc2c(cc1OC)-c1c(OC)c(OC)c(OC)c3ccnc(c13)C2=O	i	i	i	6.51µM	i	i
Cc1ccc(S(=O)(=O)CC(=O)c2cc(C)c(OC(=O)N(C)C)c(C)c2)cc1	i	i	i	i	i	i
CCC(=Nc1cc(OC)ccc1OC)c1c(O)[nH]c(=O)[nH]c1=O	i	i	i	i	i	i
O=C(Cn1cnc2ccccc2c1=O)NCC(=O)N1CCC2(CC1)OCCO2	i	i	i	i	i	i
COc1ccc(Oc2c(C)oc3cc(OC(=O)N(C)C)ccc3c2=O)cc1	i	nt	i[1.84 µM]	i	i	i
CN(CCc1ccccc1)Cc1ccccc1[N+](=O)[O-]	i	i	i	i	i	i
O=c1[nH]c(=O)n(-c2ccc(F)cc2)c(O)c1/C=C1\C=Nc2ccccc21	i	nt	i	i	i	i
CN(C)c1ccc(NC(=O)Oc2ccccc2)cc1	?	i	i	?	i	3.01µM
CC(C)c1ccc(-n2c(O)c(/C=N/NC(=O)c3ccccc3O)c(=O)[nH]c2=S)cc1	i	nt	i	i	i	26.9µM
COc1cc(CC2(CCc3ccncc3)C(=O)NC(=O)NC2=O)cc(OC)c1OC	i	nt	i	i	i	i
O=c1[nH]c(=O)n(-c2ccccc2F)c(O)c1/C=C1\C=Nc2ccccc21	i	nt	i	i	i	17µM
COc1ccc(-n2nc(C(=O)NCC(=O)N3CCC4(CC3)OCCO4)c3ccccc3c2=O)c(OC)c1	?	nt	?	?	?	1.07µM
O=C1/C(=C/c2cccnc2)SC(=NCc2ccccc2)N1Cc1ccccc1	i	i	i	?	i	i
N#Cc1c(/N=C/c2ccc(O)cc2O)sc2c1C1CCN2CC1	i	i[1.84 µM]	i	?	i	6.01µM
O=C(NNc1c(F)c(F)cc(F)c1F)c1cc2ccccc2oc1=O	?	i	3.2µM	?	?	?
C=CCn1c(O)c(C(CC)=Nc2cc(OC)ccc2OC)c(=O)[nH]c1=O	23.1µM	?	i	?	i	i
COC(=O)C1=C(c2ccc(F)cc2OCc2ccccc2)C[C@@H]2CC[C@H]1N2C(=O)NCc1ccc(C(F)(F)F)cc1	i	nt	nt	?	nt	nt
SMILES	ELG1 genotoxic	SMN2 splice enh	Rab9 promoter act	ELG1 DNA repair	NPC1 prom act	FLuc counter
OCC[n+]1c2ccccc2nc2ccc(N3CCOCC3)cc21	i	nt	i	23.1µM	i	26.9µM
Cc1cc(C(=O)CS(=O)(=O)c2ccccc2)cc(C)c1OC(=O)N(C)C	i	10µM	0.794µM	?	3.16µM	6.75µM
N#Cc1c(/N=C/C2C(=O)NC(=S)NC2=O)sc2c1CCCC2	i	i	i	i	i	?
O=C(O)CCn1cc(C=C2C(=O)NC(=S)NC2=O)c(-c2cccc(Cl)c2)n1	i	nt	i	i	i	21.3µM
O=C1NC(=O)C(=Cc2ccc(-c3cc(Cl)ccc3[N+](=O)[O-])o2)C(=O)N1	i	i	i	i	i	15.1µM
COc1ccc(-c2nc3ccc(C(=O)N4CCC5(CC4)OCCO5)cc3nc2-c2ccc(OC)cc2)cc1	i	nt	i	16.4µM	i	i
COc1ccc(-n2c(C)nc3cc(C(=O)N4CCC5(CC4)OCCO5)ccc32)cc1	i	i	i	i	i	i
O=C1CC(=O)N(c2ccc(Cl)cc2)C(=O)N1	i	nt	i	i	i	i
CCC(=NCCO)c1c(O)n(C2CCCCC2)c(=O)[nH]c1=O	i	i	i	?	i	i
CC(=O)c1cn(Cc2ccc(C#N)cc2)c2ccccc12	i	i	i	i	i	i
O=C1CSC2N1CCNC21CCCCC1 (stereo not given)	i	i	i	i	i	i
O=C1NC(=O)N(c2ccccc2)C(=O)/C1=C\C=C\c1ccccc1	i	nt	i	?	i	?
CC(C)(C)c1ccc(C(=O)Nc2ccc3nc(SCC(=O)N4CCCC4)sc3c2)cc1	nt	nt	nt	nt	nt	7.57µM
CCN(CC)C(=O)c1ccc(N(Cc2ccccc2)S(C)(=O)=O)cc1	i	nt	i	i	i	i
Cc1cc2c(C(C)C)c(O)c(O)c(C=O)c2c(O)c1-c1c(C)cc2c(C(C)C)c(O)c(O)c(C=O)c2c1O	?	i	i	i	i	13.5µM!
CC(C)C(=O)c1cn(Cc2ccc(C#N)cc2)c2ccccc12	i	i	i	18.4µM	i	i
CCC(=NCc1ccc2c(c1)OCO2)c1c(O)n(C2CCCCC2)c(=O)[nH]c1=O	i	i	i	20.6µM	i	i
COc1ccc2[nH]c3c(c2c1)CCNC3	?	i	i	i	i	i
Fc1cccc(C2NCc3ccccc3-n3cccc32)c1 (stereo not given)	i	nt	i	i	i	i
O=C1c2ccccc2-c2c1nc1c([n+]2[O-])CCCC1	?	i	3.55µM	?	i	i
O=C1CC(=O)N(c2cccc(F)c2)C(=O)N1	i	nt	i	i	i	i
Cc1cccc(-n2c(/C=C/c3ccccc3O)nc3ccccc3c2=O)c1	nt	i	nt	nt	nt	i
CN(C)C(=O)Oc1ccc(OCc2nc3ccccc3[nH]2)cc1	?	7.08µM	0.447µM	?	?	1.51µM
O=C(CN1C(=O)S/C(=C\C=C\c2ccccc2)C1=O)Nc1ccccc1C(=O)O	i	nt	i	i	i	26.9µM
O=C(O)/C=C\C(=O)Nc1ccc(Oc2ccc(Br)cc2)cc1	i	i	i	i	i	19µM
CCCCn1c(=O)c(C=Nc2cc([N+](=O)[O-])ccc2OC)c(O)n(CCCCl)c1=O	i	i	i	20.6µM	i	i
O=C(CSc1nnc(NC(=O)c2cccc(F)c2)s1)NCc1ccco1	i	nt	?	?	?	3.38µM
O=C(N/N=C/c1c(O)n(C2CCCCC2)c(=S)[nH]c1=O)c1ccccc1O	i[9.26 µM]	nt	i	?	i	15.1µM
c1cc2c(cc1CCNC1C3CC4CC(C3)CC1C4)OCO2 (stereo not given)	i	i	i	i	i	i
